From PubChem BioAssay AID1159580 (chemical genetic matrix, 2015)
“And” between values parts separate entries of the source, which are not always exact repeats. Equal entries are not always repeated. The whole screen tested about 5,500 compounds, of which about 2,000 (36%) were called active. Roughly 18% stayed inconclusive and do not appear here. No stated cut-off is given here; in the data, active means normalized growth mostly below about 0.91 (no sharp cut-off); inconclusive means no clear call, values can overlap the other calls; inactive means mostly above about 0.92. This is one part of the list.

Test: chemical genetic growth profiling, strain panel (AID 1159580);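 further: tested at 20 µM; growth read once vehicle control cultures reached saturation at 30 °C; 1 = growth at the plate median or of vehicle wells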
Conditions: S. cerevisiae deletion strains, growth OD

Measured: normalized growth

CCN(CC)CCOC(=O)c1ccc(N)cc1
inactive: locus YAL013W, strain DEP1, stronger effect = lower value 0.955 | locus YAL021C, strain ccr4, stronger effect = lower value 0.964 | locus YAL026C, strain drs2, stronger effect = lower value 0.989 | locus YAL030W, strain snc1, stronger effect = lower value 0.986 | locus YAL040C, strain CLN3, stronger effect = lower value 1.04 | locus YBL061C, strain skt5, stronger effect = lower value 0.999 | locus YBR009C, strain hhf1, stronger effect = lower value 0.95 | locus YBR021W, strain FUR4, stronger effect = lower value 1.01 | locus YBR023C, strain chs3, stronger effect = lower value 0.976 | locus YBR171W, strain sec66, stronger effect = lower value 0.988 | locus YBR229C, strain ROT2, stronger effect = lower value 1.01 | locus YBR231C, strain swc5, stronger effect = lower value 1.01 | locus YBR279W, strain paf1, stronger effect = lower value 0.979 | locus YCL011C, strain gbp2, stronger effect = lower value 0.955 | locus YCL016C, strain dcc1, stronger effect = lower value 0.963 | locus YCL029C, strain bik1, stronger effect = lower value 0.989 | locus YCL061C, strain MRC1 (second series), stronger effect = lower value 0.977 | locus YCL061C, strain MRC1, stronger effect = lower value 0.975 | locus YCL069W, strain vba3, stronger effect = lower value 0.972 | locus YCR088W, strain abp1, stronger effect = lower value 0.978 | locus YDL005C, strain med2, stronger effect = lower value 0.99 | locus YDL035C, strain GPR1, stronger effect = lower value 1.01 | locus YDL040C, strain nat1, stronger effect = lower value 1 | locus YDL074C, strain BRE1, stronger effect = lower value 1.03 | locus YDL101C, strain DUN1, stronger effect = lower value 1.01 | locus YDL134C, strain PPH21, stronger effect = lower value 1.01 | locus YDL185W, strain tfp1, stronger effect = lower value 0.995 | locus YDL192W, strain arf1, stronger effect = lower value 0.986 | locus YDR001C, strain nth1, stronger effect = lower value 0.973 | locus YDR069C, strain doa4, stronger effect = lower value 0.998 | locus YDR101C, strain arx1, stronger effect = lower value 1 | locus YDR137W, strain rgp1, stronger effect = lower value 0.98 | locus YDR150W, strain NUM1, stronger effect = lower value 0.999 | locus YDR159W, strain sac3, stronger effect = lower value 0.928 | locus YDR162C, strain NBP2, stronger effect = lower value 1.01 | locus YDR195W, strain ref2 0.999 | locus YDR297W, strain sur2, stronger effect = lower value 0.986 | locus YDR318W, strain mcm21, stronger effect = lower value 0.977 | locus YDR334W, strain swr1, stronger effect = lower value 0.982 | locus YDR335W, strain msn5, stronger effect = lower value 0.981 | locus YDR363W, strain ESC2, stronger effect = lower value 1.01 | locus YDR388W, stronger effect = lower value 0.997 | locus YDR392W, strain spt3, stronger effect = lower value 0.928 | locus YDR502C, strain sam2, stronger effect = lower value 0.997 | locus YEL003W, strain gim4, stronger effect = lower value 0.98 | locus YEL037C, strain rad23, stronger effect = lower value 0.989 | locus YEL061C, strain CIN8 (second series), stronger effect = lower value 0.978 | locus YEL061C, strain CIN8, stronger effect = lower value 1.01 | locus YER002W, strain NOP16, stronger effect = lower value 0.984 | locus YER015W, strain faa2, stronger effect = lower value 1 | locus YER016W, strain bim1, stronger effect = lower value 0.979 | locus YER110C, stronger effect = lower value 0.999 | locus YER111C, strain swi4, stronger effect = lower value 0.977 | locus YER155C, strain BEM2 (second series), stronger effect = lower value 1.06 | locus YER155C, strain BEM2, stronger effect = lower value 1 | locus YER167W, strain BCK2, stronger effect = lower value 1 | locus YFR010W, strain ubp6, stronger effect = lower value 0.988 | locus YGL078C, strain dbp3, stronger effect = lower value 0.997 | locus YGL086W, strain mad1, stronger effect = lower value 0.994 | locus YGL167C, strain pmr1, stronger effect = lower value 0.997 | locus YGL173C, strain kem1, stronger effect = lower value 0.994 | locus YGL227W, strain vid30, stronger effect = lower value 0.984 | locus YGL240W, strain doc1, stronger effect = lower value 1.01 | locus YGL248W, strain PDE1, stronger effect = lower value 1.01 | locus YGL253W, strain hxk2, stronger effect = lower value 0.963 | locus YGR078C, strain PAC10, stronger effect = lower value 1.01 and 0.99 | locus YGR135W, strain pre9, stronger effect = lower value 0.997 | locus YGR229C, strain SMI1, stronger effect = lower value 0.964 | locus YGR252W, strain gcn5, stronger effect = lower value 0.998 | locus YHR013C, strain ard1, stronger effect = lower value 0.969 | locus YHR027C, strain rpn1, stronger effect = lower value 0.97 | locus YHR030C, strain SLT2, stronger effect = lower value 1 and 1.05 | locus YHR079C, strain IRE1 (second series), stronger effect = lower value 0.981 | locus YHR079C, strain IRE1, stronger effect = lower value 1.04 | locus YHR094C, strain hxt1, stronger effect = lower value 0.983 | locus YHR129C, strain ARP1, stronger effect = lower value 1.01 | locus YHR142W, strain chs7, stronger effect = lower value 0.972 | locus YHR200W, strain rpn10, stronger effect = lower value 0.997 | locus YIL066C, strain RNR3, stronger effect = lower value 1.01 | locus YIL073C, strain SPO22, stronger effect = lower value 0.969 | locus YIL125W, strain kgd1, stronger effect = lower value 0.995 | locus YIR030C, strain dcg1, stronger effect = lower value 0.993 | locus YJL092W, strain hpr5, stronger effect = lower value 0.992 | locus YJL095W, strain BCK1 (second series), stronger effect = lower value 0.993 | locus YJL095W, strain BCK1, stronger effect = lower value 1.03 | locus YJL115W, strain asf1, stronger effect = lower value 0.98 | locus YJL129C, strain trk1, stronger effect = lower value 0.989 | locus YJL134W, strain LCB3, stronger effect = lower value 0.999 | locus YJL154C, strain vps35, stronger effect = lower value 0.987 | locus YJL164C, strain tpk1, stronger effect = lower value 0.961 | locus YJL166W, strain qcr8, stronger effect = lower value 1.02 | locus YJL168C, strain set2, stronger effect = lower value 0.993 | locus YJL187C, strain SWE1 (second series), stronger effect = lower value 1.01 | locus YJR043C, strain POL32, stronger effect = lower value 1.01 | locus YJR066W, strain TOR1, stronger effect = lower value 0.999
